# In the supplement of paper PMC4466140:
# Assays:
# Test in all cases: SPOT peptide array binding signal intensity (averaged, normalized) (arbitrary units (background-subtracted, floor 0; scale differs between SH3 domains)); higher = stronger binding of the SH3 domain to the peptide
# AgAbp1 = target: AgAbp1
# In short: (§1)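 GST-fused SH3 domains, from four yeast species, were produced in E. coli BL21(DE3) and captured on glutathione Sepharose. Membranes of cellulose carrying synthetic 15-mer peptides, in which cysteines had been replaced by serines, were exposed to each domain at 10 μg/ml overnight at 4°C in TBS-based blocking buffer. After anti-GST antibody, an HRP anti-mouse secondary and luminol, spots were imaged and quantified using Genespotter. Binding signal is normalized and background-subtracted spot intensity, averaged over replicates, in arbitrary units that differ between domains.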
# AgBbc1 = target: AgBbc1
# In short: as §1
# AgBem1-D1 = target: AgBem1-D1
# In short: as §1
# AgBzz1-D1 = target: AgBzz1-D1
# In short: as §1
# AgBzz1-D2 = target: AgBzz1-D2
# In short: as §1
# AgCyk3 = target: AgCyk3
# In short: as §1
# AgFus1 = target: AgFus1
# In short: as §1
# AgHof1 = target: AgHof1
# In short: as §1
# AgHse1 = target: AgHse1
# In short: as §1
# AgLsb1 = target: AgLsb1
# In short: as §1
# AgLsb4 = target: AgLsb4
# In short: as §1
# AgMyo5 = target: AgMyo5
# In short: as §1
# AgNbp2 = target: AgNbp2
# In short: as §1
# AgRvs167 = target: AgRvs167
# In short: as §1
# AgSho1 = target: AgSho1
# In short: as §1
# AgSla1-D1-D2 = target: AgSla1-D1-D2
# In short: as §1
# AgSla1-D3 = target: AgSla1-D3
# In short: as §1
# CaAbp1-D1 = target: CaAbp1-D1
# In short: as §1
# CaAbp1-D2 = target: CaAbp1-D2
# In short: as §1
# CaBbc1 = target: CaBbc1
# In short: as §1
# CaBem1-D1 = target: CaBem1-D1
# In short: as §1
# CaBzz1-D1 = target: CaBzz1-D1
# In short: as §1
# CaBzz1-D2 = target: CaBzz1-D2
# In short: as §1
# CaCyk3 = target: CaCyk3
# In short: as §1
# CaFus1 = target: CaFus1
# In short: as §1
# CaHof1 = target: CaHof1
# In short: as §1
# CaHse1 = target: CaHse1
# In short: as §1
# CaLsb1 = target: CaLsb1
# In short: as §1
# CaLsb4 = target: CaLsb4
# In short: as §1
# CaMyo5 = target: CaMyo5
# In short: as §1
# CaNbp2 = target: CaNbp2
# In short: as §1
# CaRvs167 = target: CaRvs167
# In short: as §1
# CaRvs167-3 = target: CaRvs167-3
# In short: as §1
# CaSho1 = target: CaSho1
# In short: as §1
# CaSla1-D1-D2 = target: CaSla1-D1-D2
# In short: as §1
# CaSla1-D3 = target: CaSla1-D3
# In short: as §1
# ScAbp1 = target: ScAbp1
# In short: as §1
# ScBbc1 = target: ScBbc1
# In short: as §1
# ScBem1-D1 = target: ScBem1-D1
# In short: as §1
# ScBzz1-D1 = target: ScBzz1-D1
# In short: as §1
# ScBzz1-D2 = target: ScBzz1-D2
# In short: as §1
# ScCyk3 = target: ScCyk3
# In short: as §1
# ScFus1 = target: ScFus1
# In short: as §1
# ScHof1 = target: ScHof1
# In short: as §1
# ScHse1 = target: ScHse1
# In short: as §1
# ScLsb1 = target: ScLsb1
# In short: as §1
# ScLsb2 = target: ScLsb2
# In short: as §1
# ScLsb3 = target: ScLsb3
# In short: as §1
# ScLsb4 = target: ScLsb4
# In short: as §1
# ScMyo3 = target: ScMyo3
# In short: as §1
# ScMyo5 = target: ScMyo5
# In short: as §1
# ScNbp2 = target: ScNbp2
# In short: as §1
# ScPex13 = target: ScPex13
# In short: as §1
# ScRvs167 = target: ScRvs167
# In short: as §1
# ScSho1 = target: ScSho1
# In short: as §1
# ScSla1-D1-D2 = target: ScSla1-D1-D2
# In short: as §1
# ScSla1-D3 = target: ScSla1-D3
# In short: as §1
# SpAbp1-D1 = target: SpAbp1-D1
# In short: as §1
# SpBbc1 = target: SpBbc1
# In short: as §1
# SpBzz1-D1 = target: SpBzz1-D1
# In short: as §1
# SpBzz1-D2 = target: SpBzz1-D2
# In short: as §1
# SpCyk3 = target: SpCyk3
# In short: as §1
# SpHof1 = target: SpHof1
# In short: as §1
# SpHof1-2 = target: SpHof1-2
# In short: as §1
# SpHof1-3 = target: SpHof1-3
# In short: as §1
# SpHse1 = target: SpHse1
# In short: as §1
# SpLsb1 = target: SpLsb1
# In short: as §1
# SpLsb4 = target: SpLsb4
# In short: as §1
# SpMyo1 = target: SpMyo1
# In short: as §1
# SpNbp2 = target: SpNbp2
# In short: as §1
# SpPex13 = target: SpPex13
# In short: as §1
# SpRvs167 = target: SpRvs167
# In short: as §1
# SpSla1-D1-D2 = target: SpSla1-D1-D2
# In short: as §1
# SpSla1-D3 = target: SpSla1-D3
# In short: as §1
binder,measurement,setting,value
LTRRFPFLFPFDTRM,SPOT peptide array binding signal intensity,AgAbp1,4
same,SPOT peptide array binding signal intensity,AgBbc1,≤ 0
same,SPOT peptide array binding signal intensity,AgBem1-D1,47
same,SPOT peptide array binding signal intensity,AgBzz1-D1,13
same,SPOT peptide array binding signal intensity,AgBzz1-D2,27
same,SPOT peptide array binding signal intensity,AgCyk3,1
same,SPOT peptide array binding signal intensity,AgFus1,198
same,SPOT peptide array binding signal intensity,AgHof1,43.5
same,SPOT peptide array binding signal intensity,AgHse1,1430
same,SPOT peptide array binding signal intensity,AgLsb1,1.75
same,SPOT peptide array binding signal intensity,AgLsb4,18
same,SPOT peptide array binding signal intensity,AgMyo5,1.5
same,SPOT peptide array binding signal intensity,AgNbp2,36
same,SPOT peptide array binding signal intensity,AgRvs167,3.33
same,SPOT peptide array binding signal intensity,AgSho1,21
same,SPOT peptide array binding signal intensity,AgSla1-D1-D2,25.5
same,SPOT peptide array binding signal intensity,AgSla1-D3,4
same,SPOT peptide array binding signal intensity,CaAbp1-D1,573
same,SPOT peptide array binding signal intensity,CaAbp1-D2,155
same,SPOT peptide array binding signal intensity,CaBbc1,3.25
same,SPOT peptide array binding signal intensity,CaBem1-D1,7
same,SPOT peptide array binding signal intensity,CaBzz1-D1,40
same,SPOT peptide array binding signal intensity,CaBzz1-D2,12.5
same,SPOT peptide array binding signal intensity,CaCyk3,8
same,SPOT peptide array binding signal intensity,CaFus1,1040
same,SPOT peptide array binding signal intensity,CaHof1,0.5
same,SPOT peptide array binding signal intensity,CaHse1,83.5
same,SPOT peptide array binding signal intensity,CaLsb1,≤ 0
same,SPOT peptide array binding signal intensity,CaLsb4,9.5
same,SPOT peptide array binding signal intensity,CaMyo5,13.8
same,SPOT peptide array binding signal intensity,CaNbp2,249
same,SPOT peptide array binding signal intensity,CaRvs167,10.2
same,SPOT peptide array binding signal intensity,CaRvs167-3,43.2
same,SPOT peptide array binding signal intensity,CaSho1,892
same,SPOT peptide array binding signal intensity,CaSla1-D1-D2,30.5
same,SPOT peptide array binding signal intensity,CaSla1-D3,20
same,SPOT peptide array binding signal intensity,ScAbp1,39
same,SPOT peptide array binding signal intensity,ScBbc1,0.5
same,SPOT peptide array binding signal intensity,ScBem1-D1,14
same,SPOT peptide array binding signal intensity,ScBzz1-D1,10
same,SPOT peptide array binding signal intensity,ScBzz1-D2,10
same,SPOT peptide array binding signal intensity,ScCyk3,374
same,SPOT peptide array binding signal intensity,ScFus1,289
same,SPOT peptide array binding signal intensity,ScHof1,0.5
same,SPOT peptide array binding signal intensity,ScHse1,1600
same,SPOT peptide array binding signal intensity,ScLsb1,≤ 0
same,SPOT peptide array binding signal intensity,ScLsb2,≤ 0
same,SPOT peptide array binding signal intensity,ScLsb3,27.5
same,SPOT peptide array binding signal intensity,ScLsb4,≤ 0
same,SPOT peptide array binding signal intensity,ScMyo3,2.5
same,SPOT peptide array binding signal intensity,ScMyo5,1.5
same,SPOT peptide array binding signal intensity,ScNbp2,128
same,SPOT peptide array binding signal intensity,ScPex13,≤ 0
same,SPOT peptide array binding signal intensity,ScRvs167,14.3
same,SPOT peptide array binding signal intensity,ScSho1,335
same,SPOT peptide array binding signal intensity,ScSla1-D1-D2,7
same,SPOT peptide array binding signal intensity,ScSla1-D3,7.5
same,SPOT peptide array binding signal intensity,SpAbp1-D1,195
same,SPOT peptide array binding signal intensity,SpBbc1,≤ 0
same,SPOT peptide array binding signal intensity,SpBzz1-D1,53.5
same,SPOT peptide array binding signal intensity,SpBzz1-D2,≤ 0
same,SPOT peptide array binding signal intensity,SpCyk3,11.5
same,SPOT peptide array binding signal intensity,SpHof1,72.5
same,SPOT peptide array binding signal intensity,SpHof1-2,11.5
same,SPOT peptide array binding signal intensity,SpHof1-3,1320
same,SPOT peptide array binding signal intensity,SpHse1,1740
same,SPOT peptide array binding signal intensity,SpLsb1,≤ 0
same,SPOT peptide array binding signal intensity,SpLsb4,≤ 0
same,SPOT peptide array binding signal intensity,SpMyo1,7
same,SPOT peptide array binding signal intensity,SpNbp2,69
same,SPOT peptide array binding signal intensity,SpPex13,14
same,SPOT peptide array binding signal intensity,SpRvs167,2.17
same,SPOT peptide array binding signal intensity,SpSla1-D1-D2,2.5
same,SPOT peptide array binding signal intensity,SpSla1-D3,5
LKQRFFLMFPKSIIW,SPOT peptide array binding signal intensity,AgAbp1,4
same,SPOT peptide array binding signal intensity,AgBbc1,6
same,SPOT peptide array binding signal intensity,AgBem1-D1,102
same,SPOT peptide array binding signal intensity,AgBzz1-D1,49.5
same,SPOT peptide array binding signal intensity,AgBzz1-D2,44
same,SPOT peptide array binding signal intensity,AgCyk3,1.5
same,SPOT peptide array binding signal intensity,AgFus1,742
same,SPOT peptide array binding signal intensity,AgHof1,81.5
same,SPOT peptide array binding signal intensity,AgHse1,1020
same,SPOT peptide array binding signal intensity,AgLsb1,0.5
same,SPOT peptide array binding signal intensity,AgLsb4,42.5
same,SPOT peptide array binding signal intensity,AgMyo5,0.5
same,SPOT peptide array binding signal intensity,AgNbp2,146
same,SPOT peptide array binding signal intensity,AgRvs167,3.67
same,SPOT peptide array binding signal intensity,AgSho1,102
same,SPOT peptide array binding signal intensity,AgSla1-D1-D2,141
same,SPOT peptide array binding signal intensity,AgSla1-D3,21
same,SPOT peptide array binding signal intensity,CaAbp1-D1,295
same,SPOT peptide array binding signal intensity,CaAbp1-D2,65.5
same,SPOT peptide array binding signal intensity,CaBbc1,17.8
same,SPOT peptide array binding signal intensity,CaBem1-D1,33.5
same,SPOT peptide array binding signal intensity,CaBzz1-D1,104
same,SPOT peptide array binding signal intensity,CaBzz1-D2,48.5
same,SPOT peptide array binding signal intensity,CaCyk3,5
same,SPOT peptide array binding signal intensity,CaFus1,4200
same,SPOT peptide array binding signal intensity,CaHof1,0.5
same,SPOT peptide array binding signal intensity,CaHse1,121
same,SPOT peptide array binding signal intensity,CaLsb1,1.5
same,SPOT peptide array binding signal intensity,CaLsb4,42
same,SPOT peptide array binding signal intensity,CaMyo5,35
